# From paper PMC4336329 (PLoS ONE, 2015)
# In all, about 310,000 compounds went through this assay and about 14,000 (4.5%) showed an effect of 50% or more. Effects have a minus sign here. For the sample, strong results were picked, then their nearest neighbours and some compounds at random.
# Target: human ether-à-go-go-related gene (hERG) potassium channel (human, UniProt Q12809)
# Assay: primary screen, population patch clamp on CHO cells stably expressing hERG; higher = less effect of the substance
# 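Also: peak tail current of the secondary pulse compared with the same well before compound.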
# human ether-à-go-go-related gene (hERG) potassium channel, sequence (Q12809 whole entry, looked up): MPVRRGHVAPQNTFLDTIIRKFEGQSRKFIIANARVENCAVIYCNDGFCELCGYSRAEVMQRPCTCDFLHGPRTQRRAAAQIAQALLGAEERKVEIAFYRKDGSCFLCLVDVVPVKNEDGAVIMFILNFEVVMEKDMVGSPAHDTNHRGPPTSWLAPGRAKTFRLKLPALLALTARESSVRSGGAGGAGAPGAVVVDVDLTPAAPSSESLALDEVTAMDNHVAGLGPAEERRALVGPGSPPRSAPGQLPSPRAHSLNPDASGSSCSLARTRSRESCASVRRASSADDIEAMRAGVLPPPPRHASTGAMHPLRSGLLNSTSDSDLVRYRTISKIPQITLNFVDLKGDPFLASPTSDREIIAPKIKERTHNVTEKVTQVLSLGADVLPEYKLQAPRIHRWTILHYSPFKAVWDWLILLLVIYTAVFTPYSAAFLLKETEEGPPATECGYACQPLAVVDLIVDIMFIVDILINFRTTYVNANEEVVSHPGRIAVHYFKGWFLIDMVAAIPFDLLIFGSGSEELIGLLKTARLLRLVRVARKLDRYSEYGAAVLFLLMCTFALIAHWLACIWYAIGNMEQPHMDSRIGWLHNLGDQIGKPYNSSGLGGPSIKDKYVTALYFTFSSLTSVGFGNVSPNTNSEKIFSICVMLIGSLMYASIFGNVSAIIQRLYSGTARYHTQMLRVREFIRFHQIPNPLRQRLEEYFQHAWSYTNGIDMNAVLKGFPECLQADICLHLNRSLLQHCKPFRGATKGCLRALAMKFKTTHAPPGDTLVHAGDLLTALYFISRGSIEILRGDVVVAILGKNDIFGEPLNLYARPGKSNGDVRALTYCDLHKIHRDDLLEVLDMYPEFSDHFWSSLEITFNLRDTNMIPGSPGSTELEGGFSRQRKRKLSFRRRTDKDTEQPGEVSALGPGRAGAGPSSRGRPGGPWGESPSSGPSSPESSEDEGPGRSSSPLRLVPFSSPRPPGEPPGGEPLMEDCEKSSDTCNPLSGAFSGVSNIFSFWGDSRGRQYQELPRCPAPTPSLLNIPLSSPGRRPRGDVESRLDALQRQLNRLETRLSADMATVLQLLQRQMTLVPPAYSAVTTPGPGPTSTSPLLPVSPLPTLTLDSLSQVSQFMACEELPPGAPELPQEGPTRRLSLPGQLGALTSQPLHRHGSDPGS
row,Compound,"hERG current change (%, negative = inhibition) at 10uM"
1,COc1ccc(NC(=S)N/C(=N/CS(=O)(=O)c2ccccc2)c2ccccc2)cc1,-53%
2,CN(C)CC/C=C1/c2ccccc2Sc2ccc(Cl)cc21,-8.11%
3,O=C(CN1CCN(S(=O)(=O)c2ccc(F)cc2)CC1)NCc1cccs1,-32.1%
4,N#Cc1cn(CC(=O)N2CCCC2)c2ccccc12,8.6%
5,COc1ccc(-c2nn(-c3ccccc3)cc2C(=O)N2c3ccc(C)cc3C3CN(C)CCC32)cc1 (centres unmarked),-31.7%
6,CC(=O)c1ccc2c(c1)OCCOCCOCCOCCO2,-49.3%
7,O=C(NC1CCCN(Cc2ccc(Cl)cc2)C1)c1c(F)ccc(F)c1F (centres unmarked),-75.3%
8,Cc1cccc(NC(=S)NNC(=O)c2csc(C(C)C)c2)c1,2.52%
9,O=C(NCC1CCCN(Cc2ccc3nonc3c2)C1)c1ccc(F)cc1 (centres unmarked),-60.8%
10,[2H]C([2H])(CCOS(N)(=O)=O)c1ccccc1,11.1%
11,CN(CC(=O)NCc1cccs1)S(=O)(=O)c1cccc2nsnc12,0.981%
12,CCc1nnc(NC(=O)c2cc([N+](=O)[O-])ccc2N2CCOCC2)s1,-15%
13,CSc1sc(C(=O)N(C)C)cc1S(=O)(=O)C(C)C,1.94%
14,Cc1ccc(Cl)cc1NC(=O)CC1NC2CCCCC2NC1=O (centres unmarked),17.6%
15,Cc1cc(C)c(C)c(S(=O)(=O)NCCCN2CCOCC2)c1C,13.6%
16,COc1ccc(-n2c(SCC(=O)NCCCN3CCCC3=O)nnc2C(C)N2CCCCC2)cc1 (centres unmarked),43.4%
17,C=CCOc1ccccc1CN1CCC(Oc2ccc(C(=O)N3CCCCC3)cc2)CC1,-57.6%
18,Cc1ccc2nc(-c3cccc(-c4cccc(Cl)c4)c3)c(NCc3ccccc3)n2c1.O=C(O)C(F)(F)F,16.3%
19,CC(C)(C)c1ccc(OCCN2CCCC2)cc1,-20.6%
20,Br.CC(C)O.Cc1ccc(-c2csc(Nc3ccccc3)[n+]2CCc2ccccc2)cc1,20.5%
21,CCCCC(c1nnnn1C(C)C)N1CCN(C(=O)c2ccco2)CC1.Cl (centres unmarked),-18.9%
22,Brc1cccc(OCCN2CCCCC2)c1.O=C(O)C(=O)O,-21.3%
23,COc1ccc2sc(N(CCN(C)C)C(=O)c3cc(Cl)sc3Cl)nc2c1.Cl,-0.167%
24,O=C(NNC(=S)Nc1ccc(Cl)cc1Cl)c1cccnc1,8.1%

row,Compound,"hERG current change (%, negative = inhibition) at 10uM"
1,COC(=O)c1ccc(CN2CCN(CCC(C)C)C(CCO)C2)cc1 (centres unmarked),-25.7%
2,Cc1noc(C)c1C(=O)Nc1nc(-c2ccccc2Cl)cs1,-0.869%
3,CCN1CCN(c2ccc(S(=O)(=O)N3CCCCC3)cc2NC(=O)Cc2c(F)cccc2Cl)CC1,-8.09%
4,CCOc1cc(CNCCO)cc(Br)c1OCc1ccc(Cl)cc1.Cl,-16.5%
5,COc1cc(C(=O)OCCn2c(=O)c3c(ncn3CCN(C)C)n(C)c2=O)cc(OC)c1OC.Cl,-2.6%
6,COc1cnc(-c2ccccn2)nc1NC(C)C,7.65%
7,NC(=O)C1CCN(CC(=O)Nc2cccnc2Cl)CC1,19.4%
8,Cc1c(C(=O)N2CCC(C)CC2)cccc1[N+](=O)[O-],26.1%
9,Cc1ccc(C)c(-n2c(=O)c(C#N)cc3c(=O)n4ccccc4nc32)c1,30.5%
10,CCC(C(=O)NC1CCCCC1)N(C(=O)c1snc(C(N)=O)c1N)c1ccc(OC)cc1OC (centres unmarked),-69.3%
11,CCCN1C2CCCC1CC(NC(=O)c1cccc(Cl)c1)C2 (centres unmarked),-38.9%
12,CCN(Cc1ccccc1)C(=O)Cn1cnc2c1c(=O)n(C)c(=O)n2C,-16.1%
13,CCOC(=O)c1cc(NCc2cccs2)ccc1N1CCOCC1,-3.79%
14,CCCOc1ccc(N2C(=O)CC(NCCc3ccc(S(N)(=O)=O)cc3)C2=O)cc1 (centres unmarked),-5.4%
15,CCN(CC)CCOC(=O)c1ccc(NC(=O)c2ccc(Cl)c(S(=O)(=O)N3CCCCCC3)c2)cc1.Cl,13.7%
16,C=CCc1ccc(OCC(O)CN2CCC(Cc3ccccc3)CC2)c(OC)c1.Cl (centres unmarked),-77.5%
17,Clc1ccccc1Nc1nc2ccccc2o1,10.5%
18,O=C(c1ccc2c(c1)N(Cc1ccc(F)cc1)CCS2)N1CCC2(CC1)OCCO2,-57.1%
19,COc1ccc(CNC(=O)C2=CC(c3ccc(OC)cc3)=NS(=O)(=O)N2C)cc1,-54.5%
20,CCCCCCCN1C/C=C\C(c2ccc(OC)cc2)N(Cc2ccc(F)cc2)C(=O)[C@H]1Cc1ccccc1 (some centres unmarked),8.55%
21,N/C(=N\OC(=O)/C=C/c1ccccc1)c1ccncc1,-52.3%
22,CNC(=O)NC(=O)C(C)N1CCN(C/C=C/c2ccccc2)CC1 (centres unmarked),-63%
23,COC(=O)c1cc(C(=O)OC)n(Cc2ccc(F)cc2)n1,-12.9%
